HSV replic up – increases HSV replication in cells; HSV replication augmentation in cells, fold increase; maximum fold increase; actives 0.005% (n = 220,000); AID 1956; in the data active means maximum fold increase above about 1.5; tested in PC3 cells
Measles CPE – protection of cells from measles virus; Measles virus-infected cells, CPE protection, absorbance; protection (pct of control), % at 4 µM; actives 1.5% (n = 140,000); AID 841; in the data active means protection mostly above about 24%, no sharp cut-off; inactive means mostly below about 26%
KCC2 mod – modulates chloride dependent transport by human KCC2; Q9H2X9; KCC2 cells, thallium flux FluoZin-2 fluorescence; B-score of Tl+ flux slope (higher = more flux/activation; lower = inhibition) at 10 µM; actives 2.2% (n = 190,000);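 active means thallium flux slope and its plate-corrected score both differing from the plate sample mean at a set confidence after two filtering rounds, in either direction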;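 further: slope of fluorescence scaled to starting intensity during 10 to 20 s after thallium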
Arbovirus anti – blocks arbovirus infection | arbovirus infection cell-based antiviral screen | inhibition, % at 10 µM | actives 0.37% (n = 200,000) | AID 1251; in the data active means inhibition above about 30%
ROMK mod – modulates human ROMK potassium channel activity; P48048; Tet-inducible ROMK, thallium flux fluorescence; actives lie on both sides; B-score at 10 µM; actives 2% (n = 130,000);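 active means signal ratio slope over the read window, or its plate-corrected B-score, at least 3 SD from the plate mean, either direction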;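 further: B-score of the F/F0 ratio slope over 7 to 12 s after thallium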
Target sequence (P48048 whole entry, looked up): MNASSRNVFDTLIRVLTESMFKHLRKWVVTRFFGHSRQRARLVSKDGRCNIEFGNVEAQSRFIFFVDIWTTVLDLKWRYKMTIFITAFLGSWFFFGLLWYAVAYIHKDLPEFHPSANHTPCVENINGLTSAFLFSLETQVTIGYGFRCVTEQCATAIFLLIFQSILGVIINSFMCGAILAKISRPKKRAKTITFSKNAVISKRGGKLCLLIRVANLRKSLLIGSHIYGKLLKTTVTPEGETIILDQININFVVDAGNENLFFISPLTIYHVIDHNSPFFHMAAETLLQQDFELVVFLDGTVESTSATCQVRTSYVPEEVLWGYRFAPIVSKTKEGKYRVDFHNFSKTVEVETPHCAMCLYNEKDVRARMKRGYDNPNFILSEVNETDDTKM
Active calls of the source: *; i = inactive; u = inconclusive; x = no result given. This is a sample that favours compounds with a hit; in the whole collection about 4% have one here.

SMILES	HSV replic up	Measles CPE	KCC2 mod	Arbovirus anti	ROMK mod
O=C(NCC1CCCO1)c1ccc(NS(=O)(=O)c2ccccc2)cc1 (centres undefined)	i	x	x	4	-0.17
Cc1ccc(NC(=S)NC(=O)c2ccccc2)cc1NC(=S)NC(=O)c1ccccc1	i	x	2.5	x	x
CC1CC(c2ccccc2)n2nc(NC(=O)c3ccco3)nc2N1 (centres undefined)	i	4	1.4	-4	-6.6*
Cc1ccc(/C=N/NC(=O)Cn2nnc(N)n2)o1	i	x	-0.85	x	x
Cc1cc2c(nn1)CCc1nonc1-2	i	6	0.16	-3	x
Cc1ccc(S(=O)(=O)N2CCN(C(=O)c3ccccc3)CC2)cc1	i	3	0.23	4	0.65
O=C(CN1CCCCC1)NCC1(c2ccccc2)CCCC1	i	x	-0.14	0	-0.07
O=C1N=C(N2CCCC2C(=O)O)S/C1=C\c1ccco1 (centres undefined)	i	x	-0.12	4	-0.43
CC(C)c1ccc(C(=O)NNC(=O)C2CC=CCC2C(=O)O)cc1 (centres undefined)	i	29*	-0.27	7	-0.44
OCc1nc2ccccc2n1CCCOc1ccc(Br)cc1	i	7	-2.9*	11	x
O=C(Cc1ccccc1)NNC(=S)Nc1ccc(Cl)cc1	i	19*	x	0	-0.074
CCCCCCc1cc2cc(C(=O)Nc3ccc(OC)cc3)c(=O)oc2cc1O	i	13	0.0057	47*	x
O=C(NCC1(N2CCOCC2)CCCCC1)c1cccc(S(=O)(=O)N2CCc3ccccc3C2)c1	i	x	-0.091	-14	-0.25
CCC1CCC(C(=O)NC(CCSC)C(=O)NCCN(CC(C)C)CC(C)C)CC1 (centres undefined)	i	x	-1.3	-12	-0.21
Cc1cccc(-n2nnc3c(=O)n(Cc4ccccn4)cnc32)c1	i	x	0.19	-2	0.23
NC(=O)c1ccccc1N/C=C/C(=O)c1ccccc1	i	8	-0.21	-2	x
CCO[C@H]1OC(C(=O)NCc2ccccc2)=C[C@@H](C(C)(C)C)[C@@H]1CCCO	i	x	x	x	x
CC(Sc1nnc(C(F)(F)F)n1C)C(=O)NC(N)=O (centres undefined)	i	60*	0.59	6	x
CCC1=NN2C(=N)/C(=C\c3ccc(SCc4ccco4)o3)C(=O)N=C2S1	u	4	x	62*	x
CCc1nc(SCC(=O)N2CC(=O)Nc3ccccc32)c2c(C)c(C)sc2n1	i	19	5.5*	-4	x
O=C(Nc1cccnc1)c1cc(-c2ccccc2)on1	i	6	-0.72	-7	3.5*
COc1cc2cc(CN(Cc3cccnc3)C(=O)NCc3ccccc3)c(=O)[nH]c2cc1OC	i	48*	0.52	5	0.16
O=C1C=C(O)c2cccc(O)c2C1=O	i	x	0.0022	x	x
O=C(CSc1ccc2ccccc2c1)N1CCN(c2ccc(O)cc2)CC1	i	x	-1.1	x	x
O=C(NCCN1CCOCC1)c1cc(-c2ccc(Br)cc2)on1	i	12	x	2	-0.48
SMILES	HSV replic up	Measles CPE	KCC2 mod	Arbovirus anti	ROMK mod
CCOC(=O)c1c(NS(=O)(=O)Cc2ccccc2)sc2c1CCCC2	i	6	144*	17	3.6*
COc1ccc(C(=O)Cn2nnc(-c3ccccc3NC(=O)C3CCCCC3)n2)cc1	i	32*	-0.34	3	-0.83
COC(=O)c1cnn(-c2ccc(F)cc2F)c1/C=N/NC(N)=S	i	x	-0.075	x	-0.44
O=[N+]([O-])c1cc(-c2nnc(Nc3ccccc3)c3ccccc23)ccc1N1CCOCC1	i	6	-0.22	-11	x
COc1ccc2[nH]c3c(=O)n(CCCCC(=O)NCCC(C)C)c(=S)[nH]c3c2c1	i	x	0.43	9	1.7
Cc1ccc(-n2ncc3c(=O)n(CC(=O)N4CCCc5ccccc54)cnc32)cc1C	i	6	-3.4*	3	x
O=C(Cn1cnc2c(nnn2Cc2ccc(Cl)cc2)c1=O)N1CCN(c2ccccc2)CC1	i	x	-3.9*	7	x
S=c1[nH]nc(-c2ccco2)n1/N=C/c1ccc(Cl)cc1Cl	i	19	16*	7	x
Cc1nc(-c2coc3c(CN(C)C)c(O)ccc3c2=O)cs1	i	35*	x	16	-0.51
CC(=O)N(Cc1cccs1)Cc1cc2cc(C)c(C)cc2nc1Cl	i	x	-0.034	-10	x
